Screens (PubChem)
This is one part of a sample in which hits are shown more often than they occur.
ARNT TACC3 PPI – disrupts binding between human ARNT and TACC3. Q9Y6A5. AlphaScreen His-ARNT PAS-B/GST-TACC3 binding, luminescence; TACC3 fragment carries E629A point mutation. inhibition, % at 9.99 µM. 390,000 tested, 0.66% active. AID 623870;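 active means mean inhibition of replicates at least 50% and at least half of replicates each reaching 50%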
PglD inh – blocks C. jejuni PglD acetyltransferase activity; purified PglD enzyme, DTNB colorimetric CoA detection; 360,000 tested, 0.098% active; AID 602405; inhibition, % at 12.5 µM; in the data active means inhibition above about 16%, passing the limit was not always enough
ERp5 block – ERp5 (human) disulfide isomerase inhibition | inhibition, % at 9.99 µM | ERp5 insulin aggregation, absorbance 650 nm, 90 min | 350,000 tested, 0.05% active;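 active means mean replicate inhibition above about 25%, with every replicate also reaching it, limit read from the data, passing the limit was not always enough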
NRP1-CendR mod – alters CendR peptide binding to human NRP-1. inhibition, % at 25 µM. FAM-RPARPAR peptide binding to NRP-1, fluorescence polarization. 360,000 tested, 0.85% active. AID 602438;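 active means inhibition or corrected inhibition above about 18%, plus a signal ratio from 0.5 to 1.5, limit read from the data, passing the limit was not always enough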
ALR inh – blocks human ALR sulfhydryl oxidase activity | P55789 | purified ALR, DTT oxidation, H2O2 HRP-luminol luminescence | inhibition, % (test concentration not listed) | 290,000 tested, 3.8% active;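 active means mean replicate inhibition above about 79%, with every replicate also reaching it, limit read from the data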
Target sequence (P55789 whole entry, looked up): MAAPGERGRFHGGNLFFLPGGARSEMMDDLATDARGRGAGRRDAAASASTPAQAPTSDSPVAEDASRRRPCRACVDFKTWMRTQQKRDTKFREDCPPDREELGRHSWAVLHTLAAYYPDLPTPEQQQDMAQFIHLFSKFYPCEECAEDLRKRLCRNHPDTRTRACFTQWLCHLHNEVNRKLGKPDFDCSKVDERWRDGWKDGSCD
PDI turbidity – blocks human protein disulfide isomerase activity; PDI insulin aggregation turbidity, A650, 90 min; inhibition, % at 10 µM; 350,000 tested, 0.052% active;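 active means mean inhibition across replicates of 30% or more, whatever share of single replicates reach that level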
Numbers stand for hits; i = inactive; nt = no result shown.

SMILES | ARNT TACC3 PPI | PglD inh | ERp5 block | NRP1-CendR mod | ALR inh | PDI turbidity
COc1ccc(/C=C/C(=O)NC(=S)NNC(=O)c2cccs2)cc1OC | i | i | i | i | 99.0 | i
O=C(COc1ccc(Cl)cc1Cl)NNC(=S)NCc1ccco1 | i | nt | i | i | 83 | i
Cc1occc1C(=O)N1CCCC(Nc2ccc(F)c(F)c2)C1 (centres undefined) | i | i | i | i | i | i
COC(=O)c1ccc(CSc2nnc(CNC(=O)c3ccccc3F)o2)o1 | i | i | nt | i | 97 | i
Cc1ccc(Cc2nnc(SCC(=O)Nc3ccccc3)n(N)c2=O)cc1 | i | i | i | i | 98 | i
CCOC(=O)c1ccc(NC(=O)c2ccccc2)cc1 | i | i | i | 23 | i | i
Cc1ccc(S(=O)(=O)N(CC(=O)Nc2ccccc2C(=O)O)c2ccccc2C)cc1 | i | nt | i | i | i | i
CN1c2ccsc2/C(=N/Nc2ccccc2)CS1(=O)=O | i | i | i | i | 99 | i
CC(NC(=O)c1ccco1)C(c1cccs1)N1CCN(c2ccccc2)CC1 (centres undefined) | i | i | i | i | 98 | nt
COc1ccc(CN(C)C(=O)CNC(=O)c2sc3ccccc3c2Cl)c(OC)c1OC | nt | i | i | 45.8 | nt | i
COCc1cn(CC[C@@H]2CC[C@H](NC(=O)c3ccncc3)[C@@H](CO)O2)nn1 | i | i | i | nt | nt | nt
OCC1OC(n2cnc3c(/C=C(\O)c4ccccc4)ncnc32)C(O)C1O (centres undefined) | i | nt | i | 22 | nt | i
CC(=O)Nc1cccc(NC(=O)CSc2nc(=O)n(CCN3CCOCC3)c3c2CCC3)c1 | i | i | i | i | 97 | i
CCc1noc(C)c1C(=O)Nc1cc(S(=O)(=O)N(CC)CC)ccc1N1CCOCC1 | i | nt | i | i | nt | i
O=C(CCN1CCN(C(c2ccccc2)c2ccccc2)CC1)N/N=C/c1ccc(O)cc1 | i | nt | nt | i | 98.4 | i
O=C(C[C@H]1C=C[C@H](NC(=O)CN2CCOCC2)[C@@H](CO)O1)NCCc1ccccc1 | nt | i | i | nt | nt | nt
COc1ccccc1NC(=O)N[C@@H]1C=C[C@@H](CC(=O)NCc2ccc(Cl)c(Cl)c2)O[C@H]1CO | i | i | i | nt | nt | nt
O=[N+]([O-])c1cccnc1Oc1cc(Cl)c(Cl)cc1Cl | nt | i | i | i | nt | i
O=S(=O)(Nc1ccc(Nc2ccccc2)cc1)c1ccc(F)cc1 | i | i | i | i | 98 | i
Cc1ccc(NC(=O)CSc2ncnc3ccccc23)cc1S(=O)(=O)N1CCOCC1 | i | i | i | i | 98.6 | i
Cc1ccccc1-n1c(-c2ccoc2C)n[nH]c1=S | i | nt | i | i | nt | i
O=C(CSc1nnc(-c2ccc3c(c2)OCCO3)o1)N1CCCC1 | i | i | nt | i | 99 | i
CCN(C=NC1=NN(c2cccc(C(F)(F)F)c2)CC1)CC | i | i | nt | i | 94 | i
Cc1ccc2c(c1)N(C(=O)CCC(=O)N1CCOCC1)CCO2 | i | i | i | i | i | nt
O=C(O)c1ccc(CSc2nc3ccc(NC(=O)c4ccccc4C(=O)O)cc3s2)cc1 | i | i | i | i | 99 | i
SMILES | ARNT TACC3 PPI | PglD inh | ERp5 block | NRP1-CendR mod | ALR inh | PDI turbidity
Cc1ccc(NC2CCCCC2NS(=O)(=O)c2ccccc2)c(C)c1 (centres undefined) | i | i | i | i | 86 | i
CCCNC(=O)N1CC2(C1)[C@H](c1ccccc1)[C@@H](CO)N2C(=O)c1ccncc1 | nt | nt | i | nt | nt | nt
C[C@@H]1CN([C@@H](C)CO)C(=O)c2cc(C#CC3CC3)cnc2O[C@H]1CN(C)C(=O)c1ccc(F)cc1 | i | i | i | nt | nt | nt
CC(C)Nc1c([N+](=O)[O-])c(=O)oc2ccccc12 | i | nt | i | i | i | i
CCc1ccc(CNc2ccc3c(c2)ncn3CC)cc1 | i | i | i | i | i | i
CC(C)NC(=O)N1C[C@H]2[C@@H](c3ccccc31)[C@@H](CO)N2C(=O)c1ccncc1 | i | i | i | nt | nt | nt
C[C@@H]1CN([C@H](C)CO)C(=O)Cc2cc(NC(=O)Nc3ccc(C(F)(F)F)cc3)ccc2O[C@@H]1CN(C)S(C)(=O)=O | i | i | i | nt | nt | nt
C[C@H]1CN([C@@H](C)CO)C(=O)c2cc(C3=CCCCC3)cnc2O[C@H]1CN(C)C(=O)NC1CCCC1 | i | i | i | nt | nt | nt
Cc1cc(C)n(CCCC(=O)O)n1 | i | i | i | i | i | i
CCn1c(N)c(C(=O)NCc2ccc3c(c2)OCO3)sc1=S | i | i | nt | i | 99 | i
